Experimental findings from PubChem BioAssay (EPA / NIEHS) are described below.

Read-out in test [1]: Thrombomodulin, THBD (gene 7056)
Briefly: BSK_3C_Thrombomodulin: BioMAP Diversity Plus: 3C Assay for Thrombomodulin Biomarker Activity (AID 2283029). The note with it: primary human endothelial cells (HUVEC); actives raise or lower the signal. Summed up: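 HUVEC, 3C conditions; compound 24 h; thrombomodulin by ELISA; bidirectional curve fit vs DMSO baseline; parallel SRB total-protein staining for cytotoxicity.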

Read-out in test [2]: Urokinase-type plasminogen activator receptor (uPAR), PLAUR (gene 5329)
Briefly: BSK_4H_uPAR: BioMAP Diversity Plus: 4H Assay for Urokinase-type plasminogen activator receptor (uPAR) Biomarker Activity (AID 2283030). To be noted: primary human endothelial cells (HUVEC); actives raise or lower the signal. Summed up: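 uPAR level read by ELISA on HUVEC cultures (BioMAP 4H) 24 h post-dosing, analyzed for gain or loss relative to DMSO. Parallel SRB staining assessed overt cytotoxicity.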

Read-out in test [3]: Vascular endothelial growth factor receptor 2 (Homo sapiens) (UniProt P35968)
Briefly: BSK_4H_VEGFRII: BioMAP Diversity Plus: 4H Assay for Vascular endothelial growth factor receptor 2 (VEGFR2) Biomarker Activity (AID 2283031).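 As to AC50: cell-surface VEGFR2 protein level quantified by ELISA.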 To be noted: primary human endothelial cells (HUVEC); actives raise or lower the signal. The essentials:
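Measured by ELISA after 24 h of compound treatment: VEGFR2 on primary human umbilical vein endothelial cells, fitted in both directions relative to DMSO. Parallel cultures received SRB staining (560 nm) for overt cytotoxicity.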

Read-out in test [4]: Human Leukocyte Antigen - DR isotype (HLADR), HLA-DRA (gene 3122)
Briefly: BSK_BE3C_HLADR: BioMAP Diversity Plus: BE3C Assay for Human Leukocyte Antigen - DR isotype (HLADR) Biomarker Activity (AID 2283032). To be noted: primary human bronchial epithelial cells; actives raise or lower the signal. Summed up: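 Primary human bronchial epithelial cells (BE3C); 24 h chemical exposure; HLA-DR by ELISA; bidirectional curve fit vs DMSO baseline.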

Read-out in test [5]: Vascular cell adhesion molecule 1 (VCAM1), VCAM1 (gene 7412)
Briefly: BSK_4H_VCAM1: BioMAP Diversity Plus: 4H Assay for Vascular cell adhesion molecule 1 (VCAM1) Biomarker Activity (AID 2283033).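 As to outcome: cell-surface VCAM-1 protein measured by ELISA.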 The note with it: primary human endothelial cells (HUVEC); actives raise or lower the signal. The essentials: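 HUVEC, 24 h post-dose; VCAM-1 by ELISA. Bidirectional curve fit vs DMSO baseline. Parallel SRB total-protein stain (0.1% SRB after 10% TCA fixation, 560 nm) for cytotoxicity.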

Read-out in test [6]: Monokine induced gamma interferon (MIG), CXCL9 (gene 4283)
Briefly: BSK_BE3C_MIG: BioMAP Diversity Plus: BE3C Assay for Monokine induced gamma interferon (MIG) Biomarker Activity (AID 2283035).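 Also: MIG protein measured by ELISA in BE3C cultures after 24 h of dosing.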 To be noted: primary human bronchial epithelial cells; actives raise or lower the signal. The essentials:
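hu bronchial epithelial 1° cells, 24 h cpd; MIG by ELISA; bidirectional fit, DMSO = baseline.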

Read-out in test [7]: Transforming growth factor beta 1 (TGFb1), TGFB1 (gene 7040)
Briefly: BSK_BE3C_TGFb1: BioMAP Diversity Plus: BE3C Assay for Transforming growth factor beta 1 (TGFb1) Biomarker Activity (AID 2283036;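 also: TGF-b1 protein level measured by ELISA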). The note with it: primary human bronchial epithelial cells; actives raise or lower the signal. The essentials:
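Read-out: ELISA for TGF-b1 in primary human bronchial epithelial cultures, 24 h post-dose. Bidirectional curve fitting vs DMSO control; gain or loss of signal both scored.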

Read-out in test [8]: Plasminogen activator inhibitor-1 (PAI1), SERPINE1 (gene 5054)
Briefly: BSK_BE3C_PAI1: BioMAP Diversity Plus: BE3C Assay for Plasminogen activator inhibitor-1 (PAI1) Biomarker Activity (AID 2283037). The note with it: primary human bronchial epithelial cells; actives raise or lower the signal. The essentials: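 ELISA read-out of PAI-1 from human bronchial epithelial primary cells, 24 h post-dosing; bidirectional curve fit vs DMSO baseline, gain or loss of signal scored.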

Read-out in test [9]: urokinase plasminogen activator (uPA), PLAU (gene 5328)
Briefly: BSK_BE3C_uPA: BioMAP Diversity Plus: BE3C Assay for urokinase plasminogen activator (uPA) Biomarker Activity (AID 2283038).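 As to outcome: uPA protein level quantified by ELISA in cell cultures; uPA read one day after compound addition.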 The note with it: primary human bronchial epithelial cells; actives raise or lower the signal. The essentials:
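ELISA for uPA on human primary bronchial epithelial cultures 24 h post-treatment, gain or loss against DMSO. Parallel SRB staining (0.1% after 10% TCA fixation, 560 nm) assessed overt cytotoxicity.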

Read-out in test [10]: Urokinase-type plasminogen activator receptor (uPAR), PLAUR (gene 5329)
Briefly: BSK_BE3C_uPAR: BioMAP Diversity Plus: BE3C Assay for Urokinase-type plasminogen activator receptor (uPAR) Biomarker Activity (AID 2283039).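 Also: uPAR protein level measured by ELISA on the cells; cells exposed to compound for one day before measurement.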 To be noted: primary human bronchial epithelial cells; actives raise or lower the signal. Summed up: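 ELISA readout of uPAR on human lung primary bronchial epithelial cells, 24 h post-dosing. Bidirectional curve fit relative to DMSO vehicle baseline; gain or loss of signal both scored.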

Read-out in test [11]: Interleukin-6 (IL6), IL6 (gene 3569)
Briefly: BSK_CASM3C_IL6: BioMAP Diversity Plus: CASM3C Assay for Interleukin-6 (IL6) Biomarker Activity for (AID 2283040). The note with it: primary human coronary artery smooth muscle cells; actives raise or lower the signal.

Read-out in test [12]: Tissue plasminogen activator (tPA), PLAT (gene 5327)
Briefly: BSK_BE3C_tPA: BioMAP Diversity Plus: BE3C Assay for Tissue plasminogen activator (tPA) Biomarker Activity (AID 2283041).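 Also: tPA level quantified by ELISA one day after compound addition.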 The note with it: primary human bronchial epithelial cells; actives raise or lower the signal. The essentials:
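ELISA read-out of tPA on human primary bronchial epithelial cells, 24 h post-dosing; bidirectional fit vs DMSO negative control/baseline.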

Read-out in test [13]: Interleukin-8 (IL8), CXCL8 (gene 3576)
Briefly: BSK_CASM3C_IL8: BioMAP Diversity Plus: CASM3C Assay for Interleukin-8 (IL8) Biomarker Activity (AID 2283042).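 Also: IL-8 protein level quantified by ELISA.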 The note with it: primary human coronary artery smooth muscle cells; actives raise or lower the signal.

Read-out in test [14]: Human Leukocyte Antigen - DR isotype (HLADR), HLA-DRA (gene 3122)
Briefly: BSK_CASM3C_HLADR: BioMAP Diversity Plus: CASM3C Assay for Human Leukocyte Antigen - DR isotype (HLADR) Biomarker Activity (AID 2283043).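 Also: cell-surface HLA-DR protein level quantified by ELISA.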 To be noted: primary human coronary artery smooth muscle cells; actives raise or lower the signal.

Read-out in test [15]: Macrophage colony-stimulating factor (MCSF), CSF1 (gene 1435)
Briefly: BSK_CASM3C_MCSF: BioMAP Diversity Plus: CASM3C Assay for Macrophage colony-stimulating factor (MCSF) Biomarker Activity (AID 2283044).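 Also: M-CSF protein amount quantified by ELISA after 24 h exposure.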 To be noted: primary human coronary artery smooth muscle cells; actives raise or lower the signal.

Read-out in test [16]: Low-density lipoprotein receptor (LDLR), LDLR (gene 3949)
Briefly: BSK_CASM3C_LDLR: BioMAP Diversity Plus: CASM3C Assay for Low-density lipoprotein receptor (LDLR) Biomarker Activity (AID 2283045).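 Also: LDLR protein level on the cell surface quantified by ELISA.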 To be noted: primary human coronary artery smooth muscle cells; actives raise or lower the signal.

Read-out in test [17]: Monocyte Chemoattractant Protein-1 (MCP1), CCL2 (gene 6347)
Briefly: BSK_CASM3C_MCP1: BioMAP Diversity Plus: CASM3C Assay for Monocyte Chemoattractant Protein-1 (MCP1) Biomarker Activity (AID 2283046).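 Also: MCP-1 level quantified by ELISA 24 h after dosing.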 The note with it: primary human coronary artery smooth muscle cells; actives raise or lower the signal.

The nature of test [18]: BSK_CASM3C_Proliferation: Cell Proliferation Assessment in the BioMAP Diversity Plus: CASM3C Assay (AID 2283047).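 Also: sulforhodamine B total protein stain as relative cell number at 560 nm; sub-confluent cells exposed 48 h before staining; fitted both ways against DMSO so gain or loss of cell number.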 The note with it: primary human coronary artery smooth muscle cells.
Read-out in test [19]: Monokine induced gamma interferon (MIG), CXCL9 (gene 4283)
Briefly: BSK_CASM3C_MIG: BioMAP Diversity Plus: CASM3C Assay for Monokine induced gamma interferon (MIG) Biomarker Activity (AID 2283048).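 Also: MIG protein level measured by ELISA.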 To be noted: primary human coronary artery smooth muscle cells; actives raise or lower the signal.

Read-out in test [20]: Interferon-gamma inducible Protein 10 (IP10), CXCL10 (gene 3627)
Briefly: BSK_BE3C_IP10: BioMAP Diversity Plus: BE3C Assay for Interferon-gamma inducible Protein 10 (IP10) Biomarker Activity (AID 2283034). The note with it: primary human bronchial epithelial cells; actives raise or lower the signal. Summed up: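 ELISA readout of IP-10 in BE3C system: primary human bronchial epithelial cells, 24 h post-dosing; bidirectional curve fit vs DMSO baseline.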

The structures appear in SMILES notation. Calls of active or inactive are those of the source. The calls were made as follows: active = hit-call score of the fitted dose curve at least 0.9, where 1 is the maximum; inactive = score below 0.9.

For the molecule `CC(C)(OO)c1ccccc1`, the outcome in test [1], in test [2], in test [3], in test [4], in test [5] and in test [6] was inactive. The outcome in test [7], in test [8], in test [9], in [10], in test [11] and in test [12] was inactive. Besides, the result in test [13], in test [14], in test [15], in [16], in test [17] and in test [19] was inactive. The half-maximal activity concentration (AC50) (commonly the midpoint of the concentration-response curve, whichever way the signal moves) in test [18] was 22.5 µM (active).

`COC[C@H](C)N(C(=O)CCl)c1c(C)csc1C`: the outcome in [1], in test [2], in test [3], in test [4], in test [5] and in test [20] was inactive. For the same molecule, the outcome in [6], in [7], in test [8], in test [9], in test [10] and in test [11] was inactive. The outcome in test [12], in test [13], in [14], in test [15], in test [16] and in test [17] was inactive. Moreover, the outcome in test [18] and in test [19] was inactive.

Consider `ClC(Cl)=C(Cl)C(Cl)=C(Cl)Cl`, for which the result in test [1], in test [6], in test [7], in test [10], in test [12] and in test [13] was inactive. Also, the outcome in test [14], in test [15], in test [16], in test [17] and in test [19] was inactive. The AC50 in test [2] was 32.2 µM (active); in test [3], 31.1 µM (active); in [4], 26.9 µM (active); in test [5], 34.8 µM (active); in test [8] it was 20 µM (active); in test [9] it was 20 µM (active). Besides, the half-maximal activity concentration (AC50) in test [11] is 3.97 µM (active); in test [18], 1.52 µM (active).

`CCCCC(CC)CO[N+](=O)[O-]` (stereo unspecified): the outcome in test [1], in test [6], in [7], in [8], in test [9] and in [10] was inactive. The result in [12], in [13], in test [16], in test [18] and in [19] was inactive. The AC50 in [2] was 33 µM (active); in [3], 31.9 µM (active); in [4], 32.6 µM (active); in test [5] it was 30.5 µM (active); in [11] it was 31.8 µM (active); in [14], 28.2 µM (active). Besides, the AC50 was 29.6 µM (active) in test [15] and 20 µM (active) in [17].

`NC(=S)Nc1ccccc1`: the result in test [1], in [2], in test [3], in test [4], in test [5] and in [20] was inactive. The outcome in test [6], in test [7], in test [8], in [9], in test [10] and in test [11] was inactive. In addition, the result in test [12], in test [13], in test [14], in [15], in test [16] and in test [17] was inactive. Further, the result in [18] and in test [19] was inactive.

As to `Nc1ccc(-c2ccc(N)c(Cl)c2)cc1Cl`, the result in test [1], in test [3], in [4], in test [6], in test [7] and in [8] was inactive. In addition, the result in [9], in [10], in [11], in [12], in [13] and in [14] was inactive. For the same molecule, the result in test [15], in [16], in [17], in test [18] and in test [19] was inactive. Further, the values for the AC50 in test [2] and in test [5] were 10.6 µM (active) and 9.55 µM (active), respectively.

With `O=C(O)C(F)(F)C(F)(F)C(F)(F)C(F)(F)C(F)(F)C(F)(F)F`, the result in [1], in [2], in test [3], in test [4], in [5] and in [20] was inactive. In addition, the result in test [6], in test [7], in test [8], in test [9], in test [10] and in test [11] was inactive. Besides, the outcome in test [12], in test [13], in [14], in test [15], in test [16] and in test [17] was inactive. Also, the outcome in test [18] and in [19] was inactive.
